SENP7 block – SENP7 protease inhibitors, primary screen, biochemical, luminescence, uHTS. Sentrin-specific protease 7 (Homo sapiens), Q9BQF6. recombinant SENP7, Z-RLRGG-aminoluciferin luminescence, 40 min. inhibition, % at 5 µM. 1.5% of 330,000 active;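 active = inhibition above about 50% at the single test dose, limit read from the data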
Target sequence (Q9BQF6 706-1050 limits assumed): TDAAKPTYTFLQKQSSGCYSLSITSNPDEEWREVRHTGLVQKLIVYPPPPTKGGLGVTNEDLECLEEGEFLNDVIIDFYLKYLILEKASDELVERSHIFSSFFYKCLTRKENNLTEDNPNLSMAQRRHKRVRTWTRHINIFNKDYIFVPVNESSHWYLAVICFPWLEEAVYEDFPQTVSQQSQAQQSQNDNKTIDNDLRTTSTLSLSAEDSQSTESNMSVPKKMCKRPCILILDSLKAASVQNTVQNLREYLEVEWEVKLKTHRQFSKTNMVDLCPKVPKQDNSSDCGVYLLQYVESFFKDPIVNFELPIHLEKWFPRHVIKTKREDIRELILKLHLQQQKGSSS
SENP8 block-1 – SENP8 protease inhibitors, primary screen, biochemical, luminescence; 1.2% of 330,000 active; purified SENP8, Z-RLRGG-aminoluciferin cleavage; inhibition, % at 10 µM; Sentrin-specific protease 8 (Homo sapiens), Q96LD8; in the data active = inhibition above about 50%
Target sequence (Q96LD8 whole entry, looked up): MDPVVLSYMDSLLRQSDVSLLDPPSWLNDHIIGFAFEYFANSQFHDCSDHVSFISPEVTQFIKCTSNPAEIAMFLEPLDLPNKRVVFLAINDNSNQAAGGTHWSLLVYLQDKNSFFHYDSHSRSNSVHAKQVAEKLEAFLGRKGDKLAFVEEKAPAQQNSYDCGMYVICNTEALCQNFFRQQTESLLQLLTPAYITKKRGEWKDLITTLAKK
SENP8 block-2 – human SENP8 protease inhibitors, primary screen, biochemical, fluorescence, Nedd8 protein substrate, uHTS. Sentrin-specific protease 8 (Homo sapiens), Q96LD8. inhibition, % at 20 µM. 0.64% of 360,000 active. recombinant SENP8. AID 602440, 2012; in the data active = inhibition mostly above about 40%, no sharp cut-off; inactive = mostly below about 27%
SENP6 inh – SENP6 protease inhibitors, primary screen, biochemical, luminescence, uHTS | Recombinant SENP6 catalytic domain, aminoluciferin luminescence | Sentrin-specific protease 6 (Homo sapiens), Q9GZR1 | AID 2599, 2010 | inhibition, % at 10 µM | 1.8% of 330,000 active;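 active = inhibition above about 50% at the single tested dose, limit read from the data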
Platelet DG rel – inhibitors of platelet dense granule secretion, primary screen, cell-based, MLPCN, human platelets | human platelet-rich plasma, SFLLRN dense granule ATP release, luminescence | 0.22% of 300,000 active | AID 1663, 2009 | inhibition, %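 (compounds screened at 7.5 µM in platelet-rich plasma)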;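 active = mean replicate score, as percent of positive control, at or above 50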
SENP8 inh conf – human SENP8 protease inhibitors, confirmation, biochemical, Nedd8 protein substrate, single concentration | shares compounds with SENP8 block-2 | inhibition, % at 25 µM | purified SENP8, Nedd8-AMC/pro-Nedd8 cleavage fluorescence, 30 min | 15% of 1,400 active | AID 624319, 2012; in the data active = inhibition mostly above about 39%, no sharp cut-off; inactive = mostly below about 34%
Each line names hits and unclear results; the compound was inactive in the other large screens (follow-up assays come after a bar, where shown). An excerpt weighted towards active compounds, which were near 2.4% of everything screened.

N/C(=N\OC(=O)c1cccc2ccccc12)c1cccnc1	none
COc1ccc(-c2nc(-c3ccncc3)no2)cc1	none (no result: SENP7 block, SENP8 block-1, SENP6 inh)
O=C(OCCN1CCCC1)C1(c2ccccc2)CCCC1	none (no result: SENP7 block, SENP8 block-1, SENP6 inh)
CCN(CC)CC(=O)Nc1ccc2c(c1)N(C(=O)CN(CC)CC)c1ccccc1CC2	SENP8 block-2 40 | SENP8 inh conf 55
CCC(=O)NC(c1cccs1)c1cc([N+](=O)[O-])c2cccnc2c1OC (configuration not stated)	SENP8 block-2 96 (no result: SENP7 block, SENP8 block-1, SENP6 inh, Platelet DG rel) | SENP8 inh conf inactive
Cc1cccc(N2CC(C(=O)Nc3nccs3)CC2=O)c1C (configuration not stated)	none
OC[C@H]1O[C@H](OCc2ccccc2)[C@H](O[C@@H]2OC[C@@H](O)[C@H](O)[C@H]2O)[C@@H](O)[C@@H]1O	SENP8 block-2 41.9 | SENP8 inh conf inactive
CCC(=O)NC(Nc1sc2c(c1C(=O)OC)CCCC2)(C(F)(F)F)C(F)(F)F	SENP8 block-2 43 | SENP8 inh conf inactive
CCCCCCN1C=CC=C/C1=C\C=C(C#N)C#N	SENP8 block-2 43 | SENP8 inh conf inactive
O=c1[nH]n2c(=O)c3c([nH]c2c1N=Nc1cccc(C(F)(F)F)c1)CCCC3	SENP8 block-2 56 | SENP8 inh conf inactive
COc1cccc(N2C(=O)C(CC(=O)Nc3ccc(F)cc3)N(C3CCCCC3)C2=O)c1 (configuration not stated)	SENP8 block-2 46 | SENP8 inh conf inactive
COCCNC(=S)NN=C1CCC(c2ccccc2)CC1 (configuration not stated)	none
O=C1O[C@@H]([C@H](O)CO)C(O)=C1O	SENP8 block-2 40 | SENP8 inh conf inactive
Cc1ccc(Cn2cc(CN3CC(N(C)C)CS3(=O)=O)nn2)cc1 (configuration not stated)	none (no result: SENP7 block, SENP8 block-1, SENP6 inh, Platelet DG rel)
O=C(C(=O)c1ccc(O)cc1)c1ccccc1	none
Cc1ccc2c(c1)c(/C=C/c1cc[n+](C)cc1)c(C)n2C	SENP8 block-2 44 | SENP8 inh conf inactive
Nc1ccc(O)c(-c2nc3ccccc3s2)c1	none
O=C1Nc2ccc(Br)cc2C12NNc1ccccc1O2 (configuration not stated)	SENP8 block-2 43 | SENP8 inh conf inactive
Cn1c(Cc2ccccc2)nnc1SCC(=O)c1cccs1	SENP8 block-2 40 | SENP8 inh conf inactive
COc1ccc(CCNC(=O)CSc2nc(=O)n3cc(C)ccc3n2)cc1OC	SENP8 block-2 61.6 | SENP8 inh conf inactive
Cc1ccc(S(=O)(=O)N(C)C)cc1NC(=O)COC(=O)/C=C/c1ccc(F)cc1	none
CCNc1cc2n(c(=O)n1)CCc1cc(OC)c(OC)cc1-2	none
Cc1cc(O)c(C(C)C)cc1N=Cc1cc([N+](=O)[O-])ccc1O	SENP8 block-2 73 | SENP8 inh conf inactive
COc1ccc(C(=O)O/N=C(\N)c2cccc(C)c2)cc1OC	none
CCOC(=O)c1c(N)c2cc([N+](=O)[O-])ccc2n1C	SENP8 block-2 47 | SENP8 inh conf inactive
CCCCN1C2=C(C(=O)CC(C)(C)C2)C(c2ccccc2)C2=C1c1ccccc1C2=O (configuration not stated)	SENP8 block-2 54 | SENP8 inh conf inactive
CCN(CC)C(=O)C(=O)Nc1ccc(F)c(Cl)c1	none
CCc1nnc(N/N=C/c2ccc(N3CCC(C)CC3)c([N+](=O)[O-])c2)n1N	SENP8 block-2 62.0 | SENP8 inh conf 43.1
Cc1cc(=S)[nH]c2c(C)cccc12	SENP8 block-2 40.3 | SENP8 inh conf inactive
Cc1cc(C)n2c(=O)[nH]nc2c1	none (no result: SENP7 block, SENP8 block-1, SENP6 inh, Platelet DG rel)
CCOC(=O)C1C(=O)CC(C)(O)C(C(=O)OCC)C1c1ccc([N+](=O)[O-])cc1 (configuration not stated)	SENP8 block-2 46 | SENP8 inh conf inactive
Cc1ccc(NC(=O)CNC(=O)Cn2cnc3sc(C)c(C)c3c2=O)cc1F	none
COC(=O)c1ccccc1NC(=O)CSc1nncn1-c1ccccn1	none
COc1cc(N(C(C)=O)c2ccc(O)c(C(=O)O)c2)c2ncccc2c1	SENP8 block-2 44 (no result: SENP7 block, SENP8 block-1, SENP6 inh, Platelet DG rel) | SENP8 inh conf 61
COc1ccc(NC(=O)[C@@H](NC(=O)N2C[C@H]3C[C@@H](C2)c2cccc(=O)n2C3)C(C)C)cc1OC	SENP8 block-2 45 | SENP8 inh conf inactive
CN(C)c1ccc(NC(=O)CSc2nc3c(c(=O)[nH]2)CCCC3)cc1	SENP8 block-2 45 | SENP8 inh conf inactive
Cc1cc(NC(=O)Nc2cccc(Cl)c2)no1	none (no result: SENP7 block, SENP8 block-1, SENP6 inh, Platelet DG rel)
CC[C@H](CO)Oc1cc(NCc2cccc(N)c2)c2ncn(C(C)C)c2c1	SENP8 block-2 55.7 (no result: SENP7 block, SENP8 block-1, SENP6 inh, Platelet DG rel) | SENP8 inh conf 86.8
O=C(Nc1ccc(N2CCN(Cc3ccccc3)CC2)cc1)c1cccnc1	SENP8 block-2 45 | SENP8 inh conf inactive
CCCOc1ccc(/C=N/NC(=O)C(=O)Nc2ccccn2)cc1	none
CCc1ccc(C(=O)NNc2ccccc2F)cc1	SENP8 block-2 26.4 | SENP8 inh conf inactive
CC(C)(C)Nc1nc(N2CCCC2)nc(N2CCCC2)n1	SENP8 block-2 44 | SENP8 inh conf inactive
Cc1ccc(-n2c(=O)cc(N3CCCCCC3)[nH]c2=O)cc1	SENP8 block-2 45 | SENP8 inh conf inactive
O=c1nccc(Nc2ccccc2)[nH]1	none
COc1ccc(N(CCC#N)C(=O)/C(C#N)=C\c2cccs2)cc1	SENP8 block-2 34 | SENP8 inh conf inactive
C/C(=N\OCc1ccc(C#N)cc1)c1ccc(S(=O)(=O)N(C)C)cc1	none
CC[C@@]12C(=O)N(c3ccc(OC)cc3)C(=O)N1[C@H](c1cccc(C)c1)[C@@H]1C(=O)N(Cc3ccccc3)C(=O)[C@@H]12	none
O=c1nc(N/N=C/c2c[nH]c3ccccc23)cn[nH]1	none
CSc1ncccc1C(=O)N1CCCC(C(=O)c2cc(F)ccc2F)C1 (configuration not stated)	SENP8 block-2 57 | SENP8 inh conf inactive
COc1cccc(CC(=O)OCC(=O)Nc2c(C)nn(-c3ccccc3)c2C)c1	none (no result: Platelet DG rel)
Cc1ccc(SCC(=O)NCCN2C(=O)CSC2=O)cc1C	none
COc1ccc(C(=O)Nc2ccc3c(c2)OCCO3)c(OC)c1	none (no result: SENP7 block, SENP8 block-1, SENP6 inh, Platelet DG rel)
O=C(Nc1nccs1)C1CCCCN1S(=O)(=O)c1ccccc1 (configuration not stated)	SENP8 block-2 45 | SENP8 inh conf inactive
CCS(=O)(=O)Nc1cccc(-c2nc3cccnc3s2)c1	none
Cc1cc(C)nc(NNS(=O)(=O)c2ccc(F)c(Cl)c2)n1	SENP8 block-2 36 | SENP8 inh conf inactive
CCC1(c2ccccc2)NC(=O)N(CC(=O)Nc2ccc3c(C)cc(=O)oc3c2)C1=O (configuration not stated)	none
Cc1ccccc1N1CC(=O)N(c2ccccc2C)CC1=O	none
